Only some compounds are listed: those with a hit (about 11% of all), similar ones and a draw of the others.
RORg inh – blocks mouse ROR gamma transcriptional activity | P51450 | Potency, µM (titrated, usually from 53.6 µM), inactives show at the highest dose activity change, negative = inhibition, usual class: inhibitors | 310,000 compounds, 5.4% hits | AID 2551 | Drosophila S2 Gal4-RORgamma UAS-luciferase reporter, 20 h; note: potency is the fitted concentration of half-maximal effect; % is set by controls: 0 for no effect and ±100 for the full control effect; nearly all actives have a fitted effect of over 60% in size
Target sequence (P51450 whole entry, looked up, the tested form may be a part): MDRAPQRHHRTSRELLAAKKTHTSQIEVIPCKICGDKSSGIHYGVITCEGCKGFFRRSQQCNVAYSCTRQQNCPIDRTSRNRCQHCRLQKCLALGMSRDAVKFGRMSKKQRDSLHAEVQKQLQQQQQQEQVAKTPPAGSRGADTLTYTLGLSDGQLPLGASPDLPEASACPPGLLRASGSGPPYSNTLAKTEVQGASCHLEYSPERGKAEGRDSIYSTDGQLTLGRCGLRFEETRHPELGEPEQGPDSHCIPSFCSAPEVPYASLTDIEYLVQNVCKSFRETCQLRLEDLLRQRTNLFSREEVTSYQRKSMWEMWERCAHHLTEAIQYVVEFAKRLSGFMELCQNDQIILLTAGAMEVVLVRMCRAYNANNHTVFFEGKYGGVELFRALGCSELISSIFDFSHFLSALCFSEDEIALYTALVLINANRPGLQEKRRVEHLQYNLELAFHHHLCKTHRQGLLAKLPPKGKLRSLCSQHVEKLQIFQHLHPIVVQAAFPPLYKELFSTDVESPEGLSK
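Read-out: Photinus luciferase luminescence; inhibitors lower reporter signal. Insect Schneider cells with Gal4-ROR gamma fusion under metallothionein promoter, UAS reporter; 700 uM final copper sulfate induction, 20 hr, ambient temperature.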
SW480 rereplic – inducers of DNA re-replication in SW480 colon cancer cells. AID 624297. Potency, µM (doses to about 46.1 µM), inactives show top-dose re-replication activation, most hits filed as activators. SW480 DNA re-replication, Hoechst DNA content imaging, 48 h. 340,000 compounds, 1.8% hits; note: potency is the fitted concentration of half-maximal effect; % of control where 0% means no effect; nearly all actives have a fitted effect of over 55% in size
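Quantitative HTS format with DMSO vehicle controls; 48 hr drug incubation at 37 C, then 40 min Hoechst staining and scanning imager measurement at 405 nm excitation.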
MCF10A rerep – DNA re-replication induction in MCF 10a cells; 350,000 compounds, 2.9% hits; AID 624296; Potency, µM (top dose mostly 46.1 µM), for the others: top-dose activity, positive = re-replication, most hits filed as activators; MCF 10A DNA re-replication, Hoechst nuclear intensity, 48 h; note: potency is the fitted concentration of half-maximal effect; % of control where 0% means no effect; nearly all actives have a fitted effect of over 50% in size
Gal4-VP16 FLuc – counter-screen for ROR gamma inhibitors: Gal4-VP16 reporter | Drosophila S2 Gal4-VP16 UAS-luciferase, luminescence, 20 h | Potency, µM (series often up to 53.6 µM), for the others: at the highest dose activity, negative = inhibition, actives largely listed as inhibitors | 310,000 compounds, 3.5% hits;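 note: Gal4-VP16 expression switched on by copper sulfate through the metallothionein promoter; potency is the fitted concentration of half-maximal effect; % is set by controls: 0 for no effect and ±100 for the full control effect; nearly all actives have a fitted effect of over 50% in size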
IL-1B inflam inh – inhibitors of inflammasome signaling (IL-1 beta secretion); THP-1 LPS/ATP IL-1B secretion, AlphaLISA, 16 h; stronger effect = lower value; activity change, % at 57.5 µM; 360,000 compounds, 4.7% hits; AID 743279; in the data active = activity change below about -50%; inconclusive = mostly about -30% to -49%; note: % is set by controls: 0 for no effect and ±100 for the full control effect
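Secreted IL-1B measured by AlphaLISA bead assay after 16 h compound exposure of THP-1 cells; compounds (final up to 57.5 uM) added 1 h before LPS (250 ng/mL) and ATP (1.25 mM) stimulation; lower signal means less secretion.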
* hit, by the source's call; u = inconclusive; x = no result shown; [ ] = dose if it differs, or a comment. Unless noted, calls come from the whole dose curve; as a rule, active = well fitted curve in the direction sought with a large enough effect; inconclusive = small, poorly fitted or top-dose-only effect, or another doubt; inactive = no such curve, though single readings can be large; an effect the other way counts as inactive or inconclusive.

SMILES | RORg inh | SW480 rereplic | MCF10A rerep | Gal4-VP16 FLuc | IL-1B inflam inh
O=C(N/N=C/c1c[nH]c2ccccc12)c1ccc(Cl)cc1 | 10µM* | -3.5% | 14.2% | u | -26.4
O=C(O)CCCN1C(=O)/C(=C/c2ccncc2)SC1=S | 8.91µM* | 3.5% | 27.1% | 10µM* | -80.2*
CCCn1nc(NC(=O)C2CCCO2)c2cc3cccc(C)c3nc21 (configuration not stated) | 4.7% | 2.06µM* | u | -10.7% | -1.1
CC(=O)N(C)Cc1ccc(C(=O)CCl)cc1 | 24.4% | u | 13µM* | -1.5% | -105.8*
COc1ccc(N2CCN(C(=O)c3cccc(S(=O)(=O)N4CCCc5ccccc54)c3)CC2)cc1 | x | -3.7% | -0.8% | x | 1.9
Cc1cccc(NC(=O)CCS(=O)(=O)c2cc3c(cc2Cl)NC(=O)CO3)c1 | 9.6% | 9.2% | 0.1% | -1.9% | 0.0
Cc1ccc(-n2ncc3c2CCCC3NC(=O)c2ocnc2C)cc1C (configuration not stated) | 21.0% | -0.5% | 12.8% | 7.08µM* | -2.7
CCCOc1ccc(F)cc1-c1cc(C(=O)NC(C)C)[nH]n1 | x | x | x | x | 22.3
O=[N+]([O-])c1cc(-c2nc(-c3ccncc3)no2)ccc1Cl | u | 1.9% | -3.6% | u | -117.9*
O=C(NCCCN1CCOCC1)c1cc(-c2ccco2)nc2ccccc12 | x | -2.6% | -1.4% | x | 13.1
CCc1ccc(NC(=O)CSc2nc(=O)n(CCN(C)C)c3c2CCCC3)cc1 | x | -1.4% | 11.7% | x | -12.2
O=C1NC[C@H](c2ccccc2)OC(=O)[C@H](Cc2ccc(F)cc2)C/C=C\C[C@H]1CC(=O)N(CCO)Cc1ccccc1 | x | -7.8% | u | x | -60.2*
O=C(NNC1=NCCC1)c1cccc(S(=O)(=O)N2CCCC2)c1 | 8.91µM* | -3.9% | -1.4% | u | 30.0
Cn1c(N)c(C(=O)N/N=C/c2ccccc2)sc1=S | 14.6% | u | 23.1µM* | -13.4% | x
c1ccc2c(C3=NNC(=NC4CCCCC4)SC3)c[nH]c2c1 | 8.5%[10 µM] | u | 7.3% | -7.3% | -96.3*
CC1CCCN(C2(O)C(=O)Nc3ccc(Cl)cc32)C1 (configuration not stated) | -15.4% | -13.4% | 0.3% | 2.0% | -6.4
COc1cc(CN2CCN(C(O)(c3ccccc3)c3ccccc3)CC2)cc(OC)c1OC | -36.0% | u | u | 6.3% | -69.3*
CCCS(=O)(=O)NC(=O)C1(C)CCN(C(=O)c2ccc(C(=O)OC)cc2)C1 (configuration not stated) | x | x | x | x | 4.2
CC(C)(C)OC(=O)NCCCC[C@H](NC(=O)c1nc[nH]c1C(=O)NCC(=O)OCc1ccccc1)C(=O)OC(C)(C)C | 28.2µM* | 13.5% | 11.9% | u | -0.9
COc1ccccc1Nc1cc(C(=O)NCCCN2CCOCC2)c2ccccc2n1 | 29.5% | 1.4% | -1.2% | 8.6% | -4.6
COc1ccc2[nH]cc(C(=O)CN3CC(C)CC(C)C3)c2c1 (configuration not stated) | -11.3% | -3.4% | -4.3% | 2.7% | -3.0
CCNC(=O)C1(C)CCCN1C(=O)c1ccc(C#N)cc1 (configuration not stated) | x | x | x | x | 0.0
Cc1nn(CCCC(=O)NCCc2ccc(Cl)cc2)c(=O)c2nn(-c3ccccc3)c(C)c12 | -5.4% | -8.1% | 0.0% | u | -7.9
Cc1cc(=O)[nH]c(N/N=C/c2ccccn2)n1 | u | 4.11µM* | u | -7.6% | 89.1
Nc1c(C(=O)Nc2ccc3c(c2)OCCO3)nnn1Cc1cccc(Br)c1 | x | u | u | x | -51.3*
SMILES | RORg inh | SW480 rereplic | MCF10A rerep | Gal4-VP16 FLuc | IL-1B inflam inh
O=C(Cc1csc(NC(=O)Nc2ccc(Cl)cc2)n1)NC1CCCC1 | x | -5.7% | u | x | -53.3*
O=C(OCc1ccccc1)/C(=C/c1cccc2ccccc12)NC(=O)c1ccccc1 | 16.7% | -5.9% | 1.1% | -5.6% | 15.4
C=CCn1c(C(C)NC(=O)c2cccs2)n[nH]c1=S (configuration not stated) | 10µM* | 1.3% | 7.0% | -2.1% | 21.7
CCOc1ccc2nc(N=NC3=C(O)CC(C)(C)CC3=O)sc2c1 | 2.24µM* | 32.8%[1.84 µM] | -0.2% | 3.2% | 214.5
CCc1oc(C(=O)OC)cc1CSC(=N)N | 35.1% | u | u | -15.2% | -86.6*
O=C(/C=C/c1ccc(F)cc1)c1cc(Br)ccc1O | 59.3% | 27.5% | 103.1% | 27.6% | -56.8*
COc1ccc(CN2CCN(CCSc3ccc(C)cc3)CC2)c(OC)c1OC | -20.2% | -2.9% | 2.1% | 1.0% | -1.1
COc1cccc(/C=C2\SC(=O)NC2=O)c1OCc1ccc(C(=O)O)cc1 | 15.6% | -7.1% | 20.8% | -18.9%[10 µM] | 0.0
CC1(C(=O)NS(=O)(=O)c2ccc(Br)cc2)CCN1C(=O)CCc1cccs1 (configuration not stated) | x | x | x | x | 30.9
Cc1ccc(Cl)cc1N1CCN(S(=O)(=O)c2ccc3[nH]c(=O)ccc3c2)CC1 | -28.4% | 1.1% | 23.1µM* | 1.7% | 19.5
O=C(NCc1ccc2c(c1)OCO2)c1ccc(Br)cc1 | 24.7% | -1.3% | -0.2% | 2.4% | -3.1
Cc1ccc(C(=O)N/C(=C\c2ccccc2)C(=O)OCc2ccccc2)cc1 | 40.0% | -2.8% | 0.1% | -6.4% | -50.7*
CCCCCCSc1cc(-c2nc3ccc(Cl)cn3c2NC2CCCCC2)ccc1OC | x | 2.0% | -4.6% | x | -16.7
O=C(c1ccccc1)C(CN1CCCCC1)c1ccccc1 (configuration not stated) | x | 1.46µM* | 4.11µM* | x | -102.0*
CCN(CC)C(=O)C1=C(C)N(CCC2=CCCCC2)C(=O)C(CC(=O)NCCCN(C)C)C1 (configuration not stated) | x | x | x | x | 33.8
COc1cc(/C=N/NC(=O)CNC(=O)c2ccncc2)ccc1O | -2.8% | u | -0.1% | -5.1% | 10.8
O=C(Nc1cccc(F)c1)N1CC[C@@]2(CCCN(C(=O)c3cc(C(F)(F)F)cc(C(F)(F)F)c3)C2)C1 | 16.5% | x | x | 13.6% | x
Cc1cccc(OCc2nc(C#N)c(N3CCCC3)o2)c1 | 6.6% | -5.6% | 14.7% | -13.7% | -55.0*
Cc1onc(-c2ccccc2)c1-c1nnc(CN2CCN(S(=O)(=O)c3ccccc3F)CC2)o1 | x | -6.4% | -6.0% | x | -6.6
N#C/C(=C(/O)c1ccco1)c1nc2ccccc2[nH]1 | 7.08µM* | -15.4% | -21.9% | u | 2.6
CCCCNC(=S)N/N=C/c1cc(C)ccc1C | 1.78µM* | 16.6% | 13.2% | 3.16µM* | 16.1
CSc1ccc(Cl)c(C(=O)NNC(=O)c2cccs2)c1 | x | 3.6% | -40.3% | x | -19.2

Assay outcomes from PubChem BioAssay.
